Screening data as filed in PubChem.
Beta apoptosis = blocks beta cell apoptosis; INS-1E cytokine-induced death, ATP luminescence, 48 h; percent of positive-control rescue, neutral wells zero; protection from apoptosis, % (test concentration not listed); actives 0.8% (n = 300,000);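 active = Every replicate reaches about 75%, or at least half do and their mean reaches it too, limit read from the data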;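 also: 0% = cytokine-treated negative control wells and 100% = positive control rescue; higher means more ATP so stronger rescue from cytokine killing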
Calb FLC = C. albicans growth modulation with fluconazole | C. albicans CaCi-2 (fluconazole-resistant clinical isolate) + fluconazole, Alamar Blue growth, 48 h | growth inhibition, % (no concentration beside the values) | actives 0.57% (n = 300,000) | AID 1979;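 active = growth inhibition above about 58% in most replicates, limit read from the data, passing the limit was not always enough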;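 also: all wells also contain fluconazole at 8 µg/ml as a sub-toxic cotreatment; 0% = median of DMSO wells and 100% = median of geldanamycin control wells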
Mdm2 MdmX PPI = human Mdm2/MdmX binding inhibition; O15151+Q00987; SaOS-2 split-luciferase Mdm2/MdmX complementation, luminescence; inhibition, % at 8 µM; actives 3% (n = 330,000);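 active = inhibition of at least 50% at 8 µM in the primary screen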
Target sequence (O15151 whole entry, looked up): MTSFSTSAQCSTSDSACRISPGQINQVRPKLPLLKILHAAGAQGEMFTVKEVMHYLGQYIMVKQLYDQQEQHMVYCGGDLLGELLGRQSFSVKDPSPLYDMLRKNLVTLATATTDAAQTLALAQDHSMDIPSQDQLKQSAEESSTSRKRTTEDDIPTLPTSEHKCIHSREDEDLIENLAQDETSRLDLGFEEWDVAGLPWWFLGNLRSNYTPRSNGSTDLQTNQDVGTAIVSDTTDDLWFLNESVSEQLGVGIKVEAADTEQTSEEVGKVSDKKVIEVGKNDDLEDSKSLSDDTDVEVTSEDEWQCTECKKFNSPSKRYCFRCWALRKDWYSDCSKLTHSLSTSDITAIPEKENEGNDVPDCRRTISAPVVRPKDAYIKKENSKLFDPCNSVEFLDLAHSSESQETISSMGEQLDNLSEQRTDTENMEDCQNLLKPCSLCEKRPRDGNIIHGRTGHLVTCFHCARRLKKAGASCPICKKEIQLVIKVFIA
Target sequence (Q00987 whole entry, looked up): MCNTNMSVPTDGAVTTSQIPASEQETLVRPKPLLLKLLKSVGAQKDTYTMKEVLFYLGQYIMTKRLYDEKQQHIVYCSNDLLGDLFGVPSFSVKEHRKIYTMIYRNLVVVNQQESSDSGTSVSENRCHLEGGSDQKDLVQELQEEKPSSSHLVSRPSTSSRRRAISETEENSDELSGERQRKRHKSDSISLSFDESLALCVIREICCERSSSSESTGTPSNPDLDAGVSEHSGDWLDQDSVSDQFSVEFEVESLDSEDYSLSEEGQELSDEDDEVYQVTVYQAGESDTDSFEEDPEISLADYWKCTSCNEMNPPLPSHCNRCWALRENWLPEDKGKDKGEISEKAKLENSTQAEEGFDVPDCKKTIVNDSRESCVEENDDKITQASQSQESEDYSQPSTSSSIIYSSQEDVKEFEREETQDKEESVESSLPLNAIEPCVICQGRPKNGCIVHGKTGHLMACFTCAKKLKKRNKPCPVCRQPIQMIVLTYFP
SKKanGAS inh = blocks kanamycin growth of S. pyogenes SKKanGAS strain; BacTiter-Glo, 6 h; inhibition, % at 7.5 µM; actives 1.3% (n = 300,000);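 active = mean replicate score, as percent of positive control median, at least 50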;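 also: strain carries kanamycin resistance gene driven by streptokinase promoter and grows in 40 µg/ml kanamycin; loss of luminescence reflects streptokinase promoter inhibition or plain growth inhibition; 0% = median of DMSO wells and 100% = positive control at its reference dose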
CSC inhib = blocks cancer stem cells; cancer stem cell-like cells viability, luminescence; inhibition, % at 7.5 µM; actives 1.1% (n = 300,000); AID 2717; in the data active = inhibition above about 75%; tested in HMLE shEcad cells
MPTP inh = blocks calcium-induced mitochondrial swelling; isolated mouse mitochondria, Ca2+ swelling absorbance, 30 min; inhibition, % at 10 µM; actives 1.4% (n = 360,000); AID 602449;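 active = inhibition of 50% or more, scaled per plate between neutral and stimulator controls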;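 also: 0% = DMSO wells given calcium and 100% = 1 mM EGTA wells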
MPTP counter = membrane potential counter-screen of mitochondrial pore inhibitors; shares compounds with MPTP inh; isolated mitochondria, Rhodamine 123 fluorescence; inhibition, % at 10 µM; actives 78% (n = 5,000); in the data active = inhibition above about 22%;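 also: 0% = DMSO vehicle and 100% = positive control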
MPTP swell DR = MPTP inhibition, dose response swelling confirmation | shares compounds with MPTP inh | isolated mitochondria swelling, absorbance | IC50, µM | actives 58% (n = 780) | AID 651561; in the data active = IC50 below about 20 µM
MPTP cs DR = counter-screen for mitochondrial permeability transition pore inhibitors, dose response | AID 651564 | shares compounds with MPTP inh | isolated mitochondria counterscreen, fluorescence read-out | IC50, µM | actives 49% (n = 780); in the data active = IC50 below about 80 µM
* hit, by the source's call; i = inactive; ? = inconclusive; nt = no result shown. Most compounds without a hit are left out; they make up all but 5.4% or so of the library.

SMILES	Beta apoptosis	Calb FLC	Mdm2 MdmX PPI	SKKanGAS inh	CSC inhib	MPTP inh	MPTP counter	others
CCOC(=O)/C(=N\Nc1ccc(C(C)=O)cc1)c1csc(Nc2ccccc2)n1	14	-7	23	-6	14	64*	-9	MPTP swell DR=i;MPTP cs DR=12*
COc1ccc(C(C[N+](=O)[O-])c2c(C)cc3ccccn23)cc1 (configuration not stated)	2	8	34	-1	-1	-1	nt
COc1ccccc1NS(=O)(=O)c1ccc(NN=C2CCCC2)c([N+](=O)[O-])c1	27	9	28	5	23	60*	47*
O=C(c1cc(COc2cccc3cnccc23)on1)N1CCCC(CCCO)C1 (configuration not stated)	117*	5	37	-5	10	91*	83*
COc1ccc(NC(=S)NCCC2=CCCCC2)cc1OC	-2	6	-9	-1	1	1	nt
CC1=NNC(=O)C1CCC(=O)N/N=C/c1c(Cl)cccc1Cl (configuration not stated)	-3	-2	-1	7	-1	-1	nt
CCOc1ccc(N(CC(=O)NCCSCc2ccccc2Cl)S(C)(=O)=O)cc1	-5	1	-3	21	8	2	nt
COc1cccc(N(CC(=O)NCCSc2ccccn2)S(=O)(=O)c2ccccc2)c1	0	5	9	-2	nt	0	nt
O=C(NNc1ccc([N+](=O)[O-])cn1)Nc1ccc(N=Nc2ccccc2)cc1	nt	nt	nt	nt	nt	91*	64*
Cc1ccn2c(NC(=O)C(C)(C)Oc3ccc(Cl)cc3)c(-c3cccs3)nc2c1	-26	-3	16	3	-16	1	nt
O=C(O)CCN1C(=O)/C(=C\c2ccc(-c3nc4ccccc4s3)o2)SC1=S	-2	-2	-2	12	6	89*	-25
COc1cc2ccccc2cc1C(=O)N(CCN(C)C)c1nc2c(C)cccc2s1	6	34	38	10	10	69*	-8	MPTP swell DR=i;MPTP cs DR=>80
Cc1noc(NS(=O)(=O)c2ccc(NC(=O)Nc3ccc(Cl)c(Cl)c3)cc2)c1C	-2	-3	6	28	46	84*	75*
N#CCC(=O)Nc1ccc(C(=O)OC(C(=O)Nc2ccc([N+](=O)[O-])cc2Br)c2ccccc2)cc1 (configuration not stated)	nt	nt	nt	nt	nt	4	nt
CC(C)C(C)NC(=O)COc1ccc(Sc2ccc(OCC(=O)NC(C)C(C)C)cc2)cc1 (configuration not stated)	7	8	35	14	2	79*	89*
O=C(Nc1cccc(OC(F)(F)F)c1)c1ccc(Br)o1	nt	-7	18	-4	4	50	nt
Cc1ccccc1NC(=O)Nc1cccs1	-4	3	21	3	-3	4	nt
Cc1ccc(Nc2nc(N)c([N+](=O)[O-])c(N3CCCC(C)C3)n2)cc1C (configuration not stated)	33	51	8	43	40	55*	-9	MPTP swell DR=i;MPTP cs DR=70*
O=C(Nc1cccc(S(=O)(=O)N2CCCCC2)c1)c1ccc(N2CCCC2=O)cc1	-5	nt	-6	nt	nt	-1	nt
COC(=O)c1ccc(NC(=S)NC2CCCCC2)cc1	-1	-7	6	-4	-6	90*	80*
CSc1cccc(CN2CCC(CO)(Cc3cccc(C(F)(F)F)c3)CC2)c1	4	9	46	2	31	72*	-8	MPTP swell DR=5.2*;MPTP cs DR=40*
COc1cccc(NC(=O)CSc2ncnc3c2cnn3Cc2ccccc2)c1	-8	-14	5	11	12	55*	40*
Cc1ccc(C)c(Oc2cc(NC(=O)CCCn3nc(C)c([N+](=O)[O-])c3C)cc([N+](=O)[O-])c2)c1	19	0	15	13	8	94*	75*
O=C(NCc1cccc(Cl)c1)c1cc(COc2ccc3ncccc3c2)on1	66	?	20	3	27	105*	92*
COc1ccc(NC(=O)Nc2cccc([N+](=O)[O-])c2)cc1Cl	59	-4	46	1	41	94*	80*
SMILES	Beta apoptosis	Calb FLC	Mdm2 MdmX PPI	SKKanGAS inh	CSC inhib	MPTP inh	MPTP counter	others
CC(=O)NC(NC(=S)Nc1ccc(N=Nc2ccccc2)cc1)C(Cl)(Cl)Cl (configuration not stated)	32	2	28	?	63	94*	62*
O=C(NCCc1ccncc1)C(F)(F)F	-5	-3	20	1	-2	1	nt
O=C1CC(=O)Nc2cc(S(=O)(=O)Nc3ccc(F)cc3Cl)ccc2N1	-8	4	7	1	nt	-1	nt
O=c1c2ccccc2nc(-c2ccc(Cl)cc2Cl)n1CCCn1ccnc1	6	27	7	0	-2	0	nt
Cc1cc(C)nc(SCC(=O)Nc2ccc(N3CCOCC3)c(Cl)c2)n1	nt	nt	19	nt	-8	61*	78*
Cc1cc(C)nc(/N=C(\N)Nc2ccc(S(=O)(=O)O)cc2)n1	nt	-22	19	-11	nt	-1	nt
CCOc1cccc(-c2nnc3sc(C4CCCCC4)nn23)c1	7	-5	46	-3	5	10	nt
COc1ccccc1N1CCN(C2=CC(=O)CCC2)CC1	-7	-24	-9	2	-12	0	nt
O=C(c1ccco1)N1CCN(S(=O)(=O)c2cccc([N+](=O)[O-])c2)CC1	nt	-14	24	3	-16	-1	nt
Cc1ccc2c(c1)[C@@H](O)C[C@@H](C)N2N=O	-4	-9	2	-10	-1	-6	nt
CCCc1cc(O)c2c(C)cc(=O)oc2c1	-3	18	14	-1	6	82*	87*
COc1cc(CSc2nnnn2-c2ccc(C)cc2)cc(OC)c1OC	102*	10	37	-1	-12	92*	89*
Cc1nc2ccccc2nc1SCC(=O)c1ccccc1	10	-6	-2	9	5	75*	71*
CC(C)(C)c1cc(CCC(=O)NNC(=S)NC(=O)c2ccccc2)cc(C(C)(C)C)c1O	?	71	48	97*	43	80*	13
O=C1c2ccccc2C(c2nnnn2-c2ccc3c(c2)OCCO3)N1Cc1cccc(F)c1 (configuration not stated)	nt	nt	nt	nt	nt	1	nt
O=C(Nc1cccc(F)c1)Nc1ccc2c(c1)CCC2	-1	-1	-51	-2	nt	67*	92*
O=C(Nc1cccc(Cl)c1)ON1CCCCC1	nt	nt	nt	nt	nt	5	nt
O=C1CC(NC(=O)c2ccc(Cl)cc2)C(=O)N1 (configuration not stated)	0	3	3	0	-1	-1	nt
CC(=O)c1ccc(C(=O)Nc2ccc(N3CCOCC3)cc2)cc1	-3	3	6	-2	0	-1	nt
COc1ccc(S(=O)(=O)N2CCCCCC2)cc1NC(=O)CCCOc1ccccc1	0	nt	2	nt	-11	0	nt
CCOc1ccc(C(=O)NC2C(=O)N3C(C(=O)O)=C(COC(C)=O)CSC23)cc1OCC (configuration not stated)	nt	nt	-2	nt	nt	-2	nt
